# Source: the supplement of paper PMC8728848
# The entries come from a sample that favours the strongest signals as a whole.
# B1: OGAN (protein)
# chain: MVQKESQATLEERESELSSNPAASAGASLEPPAAPAPGEDNPAGAGGAAVAGAAGGARRFLCGVVEGFYGRPWVMEQRKELFRRLQKWELNTYLYAPKDDYKHRMFWREMYSVEEAEQLMTLISAAREYEIEFIYAISPGLDITFSNPKEVSTLKRKLDQVSQFGCRSFALLFNDIDHNMCAADKEVFSSFAHAQVSITNEIYQYLGEPETFLFCPTEYCGTFCYPNVSQSPYLRTVGEKLLPGIEVLWTGPKVVSKEIPVESIEEVSKIIKRAPVIWDNIHANDYDQKRLFLGPYKGRSTELIPRLKGVLTNPNCEFEANYVAIHTLATWYKSNMNGVRKDVVMTDSEDSTVSIQIKLENEGSDEDIETDVLYSPQMALKLALTEWLQEFGVPHQY
# What was measured:
# Test in all cases: glycan array binding signal (z-score within array); higher = stronger binding
# Settings in all cases: glycan notation: IUPAC condensed, linker removed
# [1] = target: Fuc(a1-2)Gal(b1-3)[Fuc(a1-4)]GlcNAc(b1-2)Man(a1-3)[Fuc(a1-2)Gal(b1-3)[Fuc(a1-4)]GlcNAc(b1-2)Man(a1-3)]Man(b1-4)GlcNAc(b1-4)GlcNAc
# Method in brief: (§1)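 Glycan array binding is given as a within-array Z-score, which can be read as non-binding when negative. The arrays, 3228 of them, came from the Consortium for Functional Glycomics database and were retained only where the protein sequence was available. Z-scores were averaged across arrays of the same protein sequence at different concentrations or buffers and across linkers.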
# [2] = target: Fuc(a1-2)Gal(b1-4)GlcNAc(b1-2)Man(a1-3)[Fuc(a1-2)Gal(b1-4)GlcNAc(b1-2)Man(a1-6)]Man(b1-4)GlcNAc(b1-4)[Fuc(a1-6)]GlcNAc
# Method in brief: as §1
# [3] = target: Fuc(a1-2)Gal(b1-4)GlcNAc(b1-2)[Fuc(a1-2)Gal(b1-4)GlcNAc(b1-4)]Man(a1-3)[Fuc(a1-2)Gal(b1-4)GlcNAc(b1-2)Man(a1-6)]Man(b1-4)GlcNAc(b1-4)GlcNAc
# Method in brief: as §1
# [4] = target: Fuc(a1-2)Gal(b1-4)GlcNAc(b1-3)[Fuc(a1-2)Gal(b1-4)GlcNAc(b1-6)]GalNAc
# Method in brief: as §1
# [5] = target: Fuc(a1-2)Gal6S(b1-3)GlcNAc6S
# Method in brief: as §1
# [6] = target: Fuc(a1-2)[Gal(a1-3)]Gal(b1-3)GalNAc
# Method in brief: as §1
# [7] = target: Fuc(a1-2)[Gal(a1-3)]Gal(b1-4)GlcNAc(b1-3)[Fuc(a1-2)[Gal(a1-3)]Gal(b1-4)GlcNAc(b1-6)]GalNAc
# Method in brief: as §1
# [8] = target: Fuc(a1-2)[GalNAc(a1-3)]Gal(b1-3)GalNAc(a1-3)[Fuc(a1-2)]Gal(b1-4)GlcNAc
# Method in brief: as §1
# [9] = target: Fuc(a1-2)[GalNAc(a1-3)]Gal(b1-3)GalNAc(b1-3)Gal(a1-4)Gal(b1-4)Glc
# Method in brief: as §1
# [10] = target: Fuc(a1-2)[GalNAc(a1-3)]Gal(b1-4)GlcNAc
# Method in brief: as §1
# [11] = target: Fuc(a1-2)[GalNAc(a1-3)]Gal(b1-4)GlcNAc(b1-3)Gal(b1-4)GlcNAc(b1-3)Gal(b1-4)GlcNAc
# Method in brief: as §1
# [12] = target: Fuc(a1-2)[GalNAc(a1-3)]Gal(b1-4)[Fuc(a1-3)]GlcNAc
# Method in brief: as §1
# [13] = target: Fuc(a1-2)[GalNAc(a1-4)]Gal(b1-4)GlcNAc
# Method in brief: as §1
# [14] = target: Fuc(a1-3)[Gal(b1-4)]GlcNAc6S
# Method in brief: as §1
# [15] = target: Fuc(a1-3)[Gal3S(b1-4)]GlcNAc
# Method in brief: as §1
# [16] = target: Fuc(a1-3)[Gal3S(b1-4)]GlcNAc6S
# Method in brief: as §1
# [17] = target: Gal(a1-3)Gal(b1-4)GlcNAc(b1-2)Man
# Method in brief: as §1
# [18] = target: Gal(a1-3)Gal(b1-4)[Fuc(a1-3)]GlcNAc(b1-2)Man(a1-3)[Gal(a1-3)Gal(b1-4)[Fuc(a1-3)]GlcNAc(b1-2)Man(a1-6)]Man(b1-4)GlcNAc(b1-4)GlcNAc
# Method in brief: as §1
# [19] = target: Gal(b1-3)GalNAc(b1-4)Gal(b1-4)Glc
# Method in brief: as §1
# [20] = target: Gal(b1-3)GlcNAc(b1-2)Man(a1-3)[Gal(b1-3)GlcNAc(b1-2)Man(a1-6)]Man(b1-4)GlcNAc(b1-4)[Fuc(a1-6)]GlcNAc
# Method in brief: as §1
# [21] = target: Gal(b1-3)GlcNAc(b1-3)Gal(b1-4)GlcNAc(b1-2)[Gal(b1-3)GlcNAc(b1-3)Gal(b1-4)GlcNAc(b1-6)]Man(a1-6)[Gal(b1-3)GlcNAc(b1-3)Gal(b1-4)GlcNAc(b1-2)Man(a1-3)]Man(b1-4)GlcNAc(b1-4)[Fuc(a1-6)]GlcNAc
# Method in brief: as §1
# [22] = target: Gal(b1-3)[Fuc(a1-4)]GlcNAc(b1-2)Man
# Method in brief: as §1
# [23] = target: Gal(b1-4)GlcNAc(b1-2)Man(a1-3)[Gal(b1-4)GlcNAc(b1-2)Man(a1-6)][Gal(b1-4)GlcNAc(b1-4)]Man(b1-4)GlcNAc(b1-4)[Fuc(a1-6)]GlcNAc
# Method in brief: as §1
# [24] = target: Gal(b1-4)GlcNAc(b1-3)Gal(b1-4)GlcNAc(b1-2)[Gal(b1-4)GlcNAc(b1-3)Gal(b1-4)GlcNAc(b1-6)]Man(a1-6)[Gal(b1-4)GlcNAc(b1-3)Gal(b1-4)GlcNAc(b1-2)Man(a1-3)]Man(b1-4)GlcNAc(b1-4)[Fuc(a1-6)]GlcNAc
# Method in brief: as §1
# [25] = target: Gal(b1-4)GlcNAc(b1-3)Gal(b1-4)GlcNAc(b1-3)Gal(b1-4)GlcNAc(b1-2)[Gal(b1-4)GlcNAc(b1-3)Gal(b1-4)GlcNAc(b1-3)Gal(b1-4)GlcNAc(b1-6)]Man(a1-6)[Gal(b1-4)GlcNAc(b1-3)Gal(b1-4)GlcNAc(b1-3)Gal(b1-4)GlcNAc(b1-2)Man(a1-3)]Man(b1-4)GlcNAc(b1-4)[Fuc(a1-6)]GlcNAc
# Method in brief: as §1
# [26] = target: Gal(b1-4)GlcNAc(b1-3)Gal(b1-4)GlcNAc(b1-3)Gal(b1-4)GlcNAc(b1-3)Gal(b1-4)GlcNAc(b1-3)Gal(b1-4)GlcNAc(b1-2)Man(a1-3)[Gal(b1-4)GlcNAc(b1-3)Gal(b1-4)GlcNAc(b1-3)Gal(b1-4)GlcNAc(b1-3)Gal(b1-4)GlcNAc(b1-3)Gal(b1-4)GlcNAc(b1-2)Man(a1-6)]Man(b1-4)GlcNAc(b1-4)[Fuc(a1-6)]GlcNAc
# Method in brief: as §1
# [27] = target: Gal(b1-4)GlcNAc(b1-3)[GlcNAc(b1-6)]Gal(b1-4)GlcNAc
# Method in brief: as §1
# [28] = target: Gal(b1-4)GlcNAc(b1-6)GalNAc
# Method in brief: as §1
# [29] = target: Gal3S(b1-4)GlcNAc
# Method in brief: as §1
binder,measurement,setting,value
B1,glycan array binding signal (z-score),[1],0.055
same,glycan array binding signal (z-score),[2],-0.047
same,glycan array binding signal (z-score),[3],-0.036
same,glycan array binding signal (z-score),[4],-0.036
same,glycan array binding signal (z-score),[5],0.263
same,glycan array binding signal (z-score),[6],0.104
same,glycan array binding signal (z-score),[7],0.056
same,glycan array binding signal (z-score),[8],23.3
same,glycan array binding signal (z-score),[9],7.17
same,glycan array binding signal (z-score),[10],-0.083
same,glycan array binding signal (z-score),[11],-0.044
same,glycan array binding signal (z-score),[12],-0.028
same,glycan array binding signal (z-score),[13],-0.033
same,glycan array binding signal (z-score),[14],-0.052
same,glycan array binding signal (z-score),[15],0.055
same,glycan array binding signal (z-score),[16],-0.076
same,glycan array binding signal (z-score),[17],-0.037
same,glycan array binding signal (z-score),[18],-0.048
same,glycan array binding signal (z-score),[19],-0.029
same,glycan array binding signal (z-score),[20],-0.064
same,glycan array binding signal (z-score),[21],0.166
same,glycan array binding signal (z-score),[22],-0.036
same,glycan array binding signal (z-score),[23],-0.086
same,glycan array binding signal (z-score),[24],-0.01
same,glycan array binding signal (z-score),[25],-0.03
same,glycan array binding signal (z-score),[26],-0.001
same,glycan array binding signal (z-score),[27],-0.059
same,glycan array binding signal (z-score),[28],-0.053
same,glycan array binding signal (z-score),[29],-0.067
